From PubChem BioAssay AID1259422 (The Scripps Research Institute Molecular Screening Center, 2018) come the findings set out here.

For orientation: inhibition means the change of the read-out against control, counted positive when it falls.

Screen size: about 640,000 compounds; about 9,300 (1.5%) were called active. Shown is part of a subset that was picked to be rich in actives. A number with no mark means an inactive call. No stated cut-off is given here; in the data, active means inhibition above about 32%; inactive means the rest.

The assay can be described thus: TEAD-YAP interaction inhibition, primary screen, TEAD-YAP interaction inhibitor project, luminescence, HEK-TIYL cells (AID 1259422).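 Further: 0% = median of test compound wells and 100% = reference inhibitor wells.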 The note with it: TEAD-Gal4/YAP UAS-luciferase luminescence, at 9.12 µM, hits give high values.
As to `CC(=O)Nc1ccc(Nc2nc(-c3ccc(C(N)=O)cc3)nc3nc[nH]c23)cc1`, the inhibition is 5.81%.

As for `N#Cc1cnn(-c2nc3ccccc3[nH]2)c1N`, the inhibition was -4.74%.

For the compound `COc1ccccc1NC(=O)COC(=O)C(C)N1C(=O)C(=O)c2ccccc21` (configuration not stated), the inhibition is 13.1%.

With `CC1=C(C(=O)Nc2cc(Cl)ccc2C(=O)O)SCCO1`, the inhibition was 5.44%.

For the compound `CC(C)N(CCNC(=O)c1ccnc(Nc2ccc(C(F)(F)F)cc2)c1)C(C)C`, the inhibition was -16%.

Consider `Cc1nc(NC(=O)c2ccc(C(C)(C)C)cc2)sc1C(=O)N1CCOCC1`, for which the inhibition is 13.1%.

As for `Cc1nc(N2CCN(c3ccccn3)CC2)c2c(C)c(C(=O)N3CCN(Cc4ccc5c(c4)OCO5)CC3)sc2n1`, the inhibition is 36.8% (active).

`COc1cc(C(=O)Nc2ncc(Cc3ccccc3Cl)s2)cc(OC)c1OC`: the inhibition is 57.5% (active).

For the compound `COc1ccc(-c2nc3c(C#N)c(CC#N)nn3cc2C)cc1F`, the inhibition was 7.27%.

Regarding `COc1ccccc1C(=O)Nc1nc(-c2ccccc2)c(C)s1`, the inhibition was -3.33%.

As to `Cc1ccc(F)cc1NC(=O)Cc1nn(C)c(=O)c2ccccc12`, the inhibition is 29.9%.

As to `COc1ccc(Cl)cc1NC(=S)NC(C)c1ccncc1` (configuration not stated), the inhibition is 2.52%.

`COc1cccc(NC(=O)CSc2nc(O)c(C)c(=O)n2-c2ccc(F)cc2)c1`: the inhibition is -6.67%.

On to `CCOC(=O)c1c(NC(=O)c2cc(OC)c(OC)c(OC)c2)sc(C(=O)N2CCCC2)c1C`, for which the inhibition was -7.23%.

As for `CCOCCOC(=O)C1=C(C)NC2=C(C(=O)CC(c3cccs3)C2)C1c1ccc(OC(C)=O)cc1` (configuration not stated), the inhibition was 7.32%.

Take `COc1ccc(-c2cc(C(=O)N3CCCCC3)no2)cc1`: the inhibition is 6.05%.

Turning to `O=C(CNS(=O)(=O)c1cccc2nonc12)NCc1ccccc1`, the inhibition is 8.04%.

Turning to `c1ccc(Cc2nn3c(Cn4cnc5ccccc54)nnc3s2)cc1`, the inhibition was 6.31%.

`CC(C)(C)c1ccc(C(=O)Nc2ccc(N3CCOCC3)c(Cl)c2)cc1`: the inhibition was 0.56%.

`FC(F)(F)c1ccc(Cn2cnc3c(NCc4nc5ccccc5[nH]4)nc(Cl)nc32)cc1`: the inhibition is -2.85%.

For the compound `O=C(COc1ccc(Cl)cc1)Nc1ncc(Cc2ccc(F)cc2)s1`, the inhibition is 5.3%.

On to `COc1cccc(-c2nc3ccccc3c(=O)n2NC(=O)c2cccc(C)c2)c1`, for which the inhibition is 5.37%.

For the compound `Cc1cnnn1-c1ccc(Nc2nccc(-c3cc(C#N)cc(N4CCOCC4)c3)n2)cc1`, the inhibition is 1.73%.

Regarding `Cc1ccc(NC2=C(Cl)C(=O)OC2OC(=O)c2ccccc2Br)cc1` (configuration not stated), the inhibition was 9.63%.

As to `COc1ccccc1N1CCN(C(=O)c2ccc(Cl)c([N+](=O)[O-])c2)CC1`, the inhibition is 49% (active).

For `COc1ccc(NC(=O)Cc2c[nH]c3ccccc23)cc1Cl`, the inhibition was 4.42%.

`Cc1cc(C)n(-c2nc(Nc3ccc(OC(F)(F)F)cc3)nc(-n3nc(C)cc3C)n2)n1`: the inhibition is -10.5%.

For the compound `COC(=O)C1=C(C)NC2=C(C(=O)CC(c3cccs3)C2)C1c1cccc(OCc2ccccc2)c1` (configuration not stated), the inhibition is 15.8%.

As to `CSCCOC(=O)c1[nH]c2c(c1C)C(=O)CC(c1cccs1)C2` (configuration not stated), the inhibition was 45.5% (active).

As to `Cc1cc(Nc2ccc3c(c2)OCO3)nc(Nc2cccc(N(C)C)c2)n1`, the inhibition was 2.34%.

With `O=C(Nc1ccccc1F)c1cnc(N2CCN(c3ncccn3)CC2)c2ccccc12`, the inhibition is 25.2%.

For the compound `CC(C)(C)C(=O)Nc1ccc(C(=O)Nc2nccs2)cc1`, the inhibition is 53.9% (active).

With `COc1cc(C2C(C#N)=C(N)Oc3n[nH]c(-c4cc(OC)c(OC)c(OC)c4)c32)ccc1OC(=O)N1CCOCC1` (configuration not stated), the inhibition was 12.5%.

Turning to `COc1cccc(CC2=NOC(C(=O)NC(C)Cc3ccsc3)C2)c1` (configuration not stated), the inhibition was -35%.

`Cc1ccc2cccc(NC(=O)c3cc4ccccc4o3)c2n1`: the inhibition is 12.1%.

In the case of `CCN(CC)CCNC(=O)c1ccc2c(=O)n(CCN(CC)CC)c(=S)[nH]c2c1`, the inhibition is 18.8%.

Consider `Cc1ccc[n+](CC(=O)c2ccc(Cl)cc2)c1C`, for which the inhibition was 1.36%.

Consider `Cc1ccc2nc(C3CCN(CC(=O)NCc4ccccc4)CC3)[nH]c2c1`, for which the inhibition was 7.44%.

As to `COC(=O)C1=CN(Cc2ccc(OC)c(OC)c2)C=C(C(=O)OC)C1c1cccc(OCc2ccccc2)c1`, the inhibition was 55.4% (active).

As to `CC(Cl)/C(O)=C(\C#N)c1nc2ccccc2[nH]1` (configuration not stated), the inhibition was -6.03%.

As to `CCN(CC(=O)Nc1ccccc1OC)Cc1nc2scc(-c3ccccc3)c2c(=O)[nH]1`, the inhibition was -1.6%.

Take `COc1ccc(C(=O)CSc2n[nH]c(C)n2)cc1`: the inhibition was -4.7%.

In the case of `COc1ccc(CN2CCN(Cc3cccnc3)CC2)cc1OCc1ccccc1`, the inhibition was 8.2%.

As for `O=C(COc1cc(Cl)ccc1Cl)NCc1ccco1`, the inhibition was -2.94%.

Consider `CCC(C)NC(=O)c1ccc(N2CCC3(CC2)OCCO3)c([N+](=O)[O-])c1` (configuration not stated), for which the inhibition was -13.8%.

Turning to `O=C(c1ccc2nc(N3CCCCC3)sc2c1)N1CCN(c2ccccc2)CC1`, the inhibition was -69.3%.

In the case of `Cc1c(C(c2ccc3c(c2)OCCO3)c2c(C)n(C)n(-c3ccccc3)c2=O)c(=O)n(-c2ccccc2)n1C`, the inhibition was 1.2%.

With `CC1=C(C(=O)OCc2ccccc2)C(c2cccc([N+](=O)[O-])c2)C2=C(CC(c3cccs3)CC2=O)N1` (configuration not stated), the inhibition was 58.1% (active).

As for `Cc1nccn1CC(O)COc1ccc(Br)cc1` (configuration not stated), the inhibition was 5.95%.

As for `COc1cc(C(=O)Nc2ccc(C(=O)O)cc2)c2ccccc2n1`, the inhibition was -2.83%.

For the compound `CCN(CC)C(=O)C1CCCN(c2nc(Nc3ccc(NC(C)=O)cc3)c3ncn(-c4ccsc4)c3n2)C1` (configuration not stated), the inhibition was 24.3%.

In the case of `CC12CC3(C)CC(O)(C1)CC(C(=O)c1ccccc1)(C2)C3`, the inhibition is -1.77%.

For `OC1(c2ccc(F)cc2)CC2CCC(C1)N2c1ncnc2nc[nH]c12` (configuration not stated), the inhibition is 1.25%.

With `O=C(O)c1ccc(N2C(=O)c3cccc4cccc(c34)C2=O)cc1O`, the inhibition is 9.06%.

For `COc1cc(C(=O)Nc2cc(-c3nc4ccc(C)cc4o3)ccc2C)ccc1OCc1ccc(Cl)cc1`, the inhibition is -64.2%.

Take `COc1ccc(Cl)cc1S(=O)(=O)N1CCN(CC(=O)Nc2ccc(C(N)=O)cc2)CC1`: the inhibition was 3.37%.

Consider `O=C(NCc1ccccn1)c1cc(=O)c2ccccc2o1`, for which the inhibition is 0.58%.

For `CCOC(=O)N1CCC(N2C(=O)c3ccc(C(=O)NCC(OC)OC)cc3C2=O)CC1`, the inhibition was 10.6%.

Turning to `O=C1CCCN1CCCNc1nc(Nc2ccccc2)c2ncn(-c3ccsc3)c2n1`, the inhibition is 8.67%.

As to `Cc1c(C(=O)Nc2ccc(F)cc2F)sc2ncnc(N3CCc4ccccc4C3)c12`, the inhibition was 12.9%.

`Cc1ccccc1C1=NN2C(=N)/C(=C/c3c(C)nn(-c4ccccc4)c3Cl)C(=O)N=C2S1`: the inhibition was -14.8%.

For `Fc1ccc(-c2cnc3ccc(NC4CCOCC4)nn23)cc1Cl`, the inhibition was 43.8% (active).

Take `CN(C)c1cccc(C(=O)N2CCN(c3cccc(Cl)c3)CC2)c1`: the inhibition is 32.4% (active).

Take `COc1ccc(C(=O)CSC2=C(C#N)C(c3cccs3)CC(=O)N2)cc1` (configuration not stated): the inhibition was -82.2%.

For `Cc1ccc(N2C(=O)Cc3c2nc(N)c2c(N)nc(N4CCCCC4)c(C#N)c32)cc1C`, the inhibition was 18.1%.

As for `COC(=O)c1ccc(CSc2cc(N3CCN(c4ccccc4F)CC3)ncn2)o1`, the inhibition was -17.6%.

On to `COc1ccc(-c2nc(CSCC(=O)NC3CCCCCC3)c(C)o2)cc1OC`, for which the inhibition was 2.93%.

On to `O=C1CCCC2=C1C(c1ccccc1[N+](=O)[O-])C1=C(CCCC1=O)O2`, for which the inhibition was -1.3%.

`COC(=O)C1=C(C)N(CC2CCCO2)C(=O)/C1=C\c1cc(C)n(-c2cccc(C)c2)c1C` (configuration not stated): the inhibition was 0.89%.

`CCOC(=O)/C(N=Nc1cc(C(=O)O)cc(C(=O)O)c1)=C(\C)O`: the inhibition was 8.94%.

For `CC1=C(C#N)C(c2ccccc2Br)C2=C(CC(c3ccccc3)CC2=O)N1` (configuration not stated), the inhibition is 37.1% (active).

Regarding `Cc1occc1C(=O)Nc1ccc(NC(=O)c2ccoc2C)cc1`, the inhibition is -68.2%.

Take `COc1cccc(-n2c(SCC(=O)Nc3cccc(O)c3)nnc2-c2ccncc2)c1`: the inhibition was 1.48%.

Turning to `CCOC(=O)N1CCN(S(=O)(=O)c2ccc(C(=O)Nc3nc(-c4ccccc4)c(C)s3)cc2)CC1`, the inhibition is -2.44%.

In the case of `COc1cc(Br)cc(/C=N/NC(=O)c2cc(-c3ccccc3)n[nH]2)c1O`, the inhibition is 15.7%.

As for `COc1ccc(OC)c(N/C=C(/C#N)c2nc(-c3ccc(OC)c(OC)c3)cs2)c1`, the inhibition is 0.19%.

On to `CCCn1c(SCC(=O)N2CCc3ccccc32)nnc1-c1ccncc1`, for which the inhibition was -1.7%.

For `CC1=C(C(=O)OC(C)C)C(c2cccs2)C2=C(CC(c3ccco3)CC2=O)N1` (configuration not stated), the inhibition is 60.2% (active).

As for `Cc1cc(C(=O)NC(C)c2ccccc2)c2ccccc2n1` (configuration not stated), the inhibition is 5.1%.

In the case of `N#CC1=C(N)Oc2n[nH]c(-c3ccc(Cl)cc3)c2C1c1ccc2c(c1)OCO2` (configuration not stated), the inhibition was 12.5%.

As for `CN(C)c1cc(C(=O)N2CCN(C(=O)C(C)(C)C)CC2)nc(N(C)C)n1`, the inhibition is 0.22%.

As for `O=C(NCCc1ccccc1)C(=O)Nc1ccccc1F`, the inhibition was -44.1%.

On to `COCCNC(=O)c1ccc2c(c1)N=C(C)c1cc(Br)ccc1S2`, for which the inhibition was 52.5% (active).

Consider `Cc1cc(/C=C2/SC(=O)N(C)C2=O)c(C)n1-c1ccc(I)cc1`, for which the inhibition is -24.8%.

For `COc1ccc(C(c2sc3ncnn3c2O)N2CC(C)OC(C)C2)cc1` (configuration not stated), the inhibition is 10.7%.

Turning to `Fc1ccc(Nc2nc(NCc3ccccc3)c3ccccc3n2)cc1`, the inhibition is 42% (active).

Turning to `COc1ccc(CCNc2nc(N3CCCC3CO)nc3c2ncn3-c2ccsc2)cc1` (configuration not stated), the inhibition was 53.3% (active).

For `CC(=O)c1ccc(NC(=O)CN2C(=O)C3C4CCC(C4)C3C2=O)cc1` (configuration not stated), the inhibition is -12%.

Regarding `NC(=O)c1c(NC(=O)Cc2ccccc2)sc2c1CCCCC2`, the inhibition was -7.09%.

`Cc1ccc(/C=C2/SC(=Nc3ccccc3Cl)NC2=O)cc1`: the inhibition was 37.2% (active).

On to `c1ccc(-n2ncc3c(N4CCCC4)ncnc32)cc1`, for which the inhibition was 37.8% (active).

As to `O=C(C(Cc1ccccc1)NS(=O)(=O)c1cccs1)N1CCc2ccccc21` (configuration not stated), the inhibition was 7.02%.
